# A549 viability – kills or reduces viability of A549 cells in Nrf2 counter-screen. AID 504648. Potency, µM (titrated, usually from 46 µM), for the others: at the top dose activity change, negative = cytotoxicity, actives largely listed as inhibitors. A549 ARE-Fluc cells, CellTiter-Fluor viability, 18-24 h. 390,000 tested, 0.16% active; also: % is scaled to controls: 0 for no effect and ±100 for the full control effect
#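 A549 ARE_Fluc cells in 5% FBS OPTI-MEM were exposed to compounds in concentration-response for 18-24 h at 37 deg C. Viability was read by CellTiter-Fluor fluorescence (Ex 405/Em 525) after 30 min, before the luciferase read.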
# Nrf2 inh – Nrf2 pathway inhibition | A549 ARE-Fluc reporter, luciferase luminescence, 18-24 h | Potency, µM (titrated, usually from 46 µM), for inactives: at the top dose activity change, negative = inhibition, actives largely listed as inhibitors | 360,000 tested, 2.1% active | AID 504444; also: % is scaled to controls: 0 for no effect and ±100 for the full control effect; nearly all actives have a fitted effect of over 60% in size
#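 A549 ARE_Fluc cells, 5000/well, 5% FBS OPTI-MEM; compounds in dose-response, 18-24 h at 37 °C/5% CO2; CellTiter-Fluor viability read (Ex 405/Em 525), then BugLite luciferase luminescence = Nrf2 activity.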
# Epigenetic derep – derepresses silenced GFP reporter in murine cells; 280,000 tested, 0.2% active; murine LDR cells, GFP reporter derepression, 30 h; Potency, µM (doses to about 53.9 µM), for inactives: at the highest dose GFP activation, usual class: activators; AID 1865; also: % of control where 0% means no effect; nearly all actives have a fitted effect of over 60% in size
#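 GFP-positive cell count by laser-scanning cytometry (objects 20–120 um) after 30 h, 37 C compound exposure of murine LDR cells; reporter is CMV-GFP integrated at a silenced locus, inducible by HDAC or DNMT inhibitors.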
# Nrf2 activator – Nrf2 pathway activation | 410,000 tested, 0.31% active | Potency, µM (highest dose often 46.1 µM), inactives show at the top dose activation, usual class: activators | AID 624171 | AREc32 ARE-luciferase reporter (MCF7-derived line), luminescence, 24 h; also: % of control where 0% means no effect; nearly all actives have a fitted effect of over 65% in size
#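 Reporter line AREc32 (ARE-Fluc), seeded overnight in OPTI-MEM with 5% FBS; compound pin-transferred, 24 hr at 37 deg C, 5% CO2; luminescent read-out.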
# PINK1 expr mod – changes PINK1 expression; PINK1 immunofluorescence, high-content cytometry, 24 h; 410,000 tested, 0.2% active; Potency, µM (series often up to 76.6 µM), inactives show top-dose activation (PINK1 increase), hits mostly activators; active = well fitted activation curve with a large enough effect; inconclusive = small, poorly fitted or top-dose-only effect; cell line not stated here; also: % of control where 0% means no effect; nearly all actives have a fitted effect of over 65% in size
#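 Measures PINK1 amount and localization on or inside mitochondria by immunofluorescence. Stable cells get compounds at 5 concentrations for 24 hours before fixation and staining; CCCP controls included.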
# Starred values were filed as active, the others as inactive; ? = inconclusive; / = not tested or not shown; [ ] = remark or other dose. Compounds with a hit are over-represented: about 2.4% of the library has one in this group of screens. Unless noted, calls follow the shape of the dose curve; as a rule, active = well fitted curve in the direction sought with a large enough effect; inconclusive = small, poorly fitted or top-dose-only effect, or another doubt; inactive = no such curve, though single readings can be large; an effect the other way counts as inactive or inconclusive. Potency is read from the fitted curve at half-maximal effect.
SMILES,A549 viability,Nrf2 inh,Epigenetic derep,Nrf2 activator,PINK1 expr mod
C=CCC[C@H](Cc1ccc(F)cc1)C(=O)OC[C@@H](C)NC(=O)[C@@H](CC=C)CC(=O)N[C@H](CO)Cc1ccccc1,?,21µM*,/,0%,0%
COc1ccccc1NC(=O)N1CCN(c2ccc3nnc(-c4ccc(F)cc4)n3n2)CC1,-9%,9.2µM*,-4%,8%,3%
CN1CC=C2C(C#N)=C(N)C(C#N)(C#N)C(c3cccc(Cl)c3Cl)C2C1 (configuration not stated),-20%,?,-1%,6%,14µM*
O=C(c1cccc(Cl)c1Cl)N(Cc1ccco1)Cc1cccs1,-5%,-7%,/,/,0%
CC(=O)Nc1ccc(C(=O)Nc2nc(-c3ccccn3)cs2)cc1,5%,-2%,-1%,1%,2%
Cc1ccc(NC(=O)CSCC(=O)Nc2cccc(S(=O)(=O)N3CCCCCC3)c2)cc1,-27%,13µM*,/,4%,2%
CC1CCC(NC(=O)COc2ccc(C(=O)c3ccccc3)cc2)CC1 (configuration not stated),4%,18µM*,-5%,0%,-1%
Cc1ccc(C(=O)Nc2ccc(N3CCN(C(=O)c4ccco4)CC3)cc2)cc1,0%,-7%,0%,0%,-1%
NNc1nc(-c2ccccc2)cc(-c2ccccc2O)n1,12%,?,0%,0%,1%[38.3 µM]
O=S1(=O)c2ccccc2N(Cc2ccccc2Cl)c2ccccc21,13%,-8%,0%,0%,4%
FC(F)(F)c1ccccc1NC(=S)N1CCN(Cc2ccc3c(c2)OCO3)CC1,-2%,18µM*,-1%,0%,-1%
O=C(Cc1cccs1)N/N=C/c1ccco1,-2%,10%,1%,3%,0%
COc1ccccc1-c1ccc(C(=O)N(C)CC2COCCO2)c(N2CCN(c3ccccc3F)CC2)n1 (configuration not stated),/,/,/,/,0%
Cc1ccc2[nH]c3c(NCc4ccco4)ncnc3c2c1,1%,?,-1%,25%,21%
Cc1ccc(C(C(=O)NC2CCCC2)N(C(=O)Cc2cccs2)c2ccc(C)c(C)c2)o1 (configuration not stated),?,18µM*,3%,2%,/
CCN1CCCC1CNC(=O)c1cnn(-c2nccc(-c3cc(OC)ccc3OC)n2)c1C (configuration not stated),/,/,/,/,-1%
O=c1c(O)c(-c2ccccc2)oc2cccc(O)c12,/,/,5%,/,1%
O=C(Nc1cccc(NC(=O)c2cccs2)c1)c1cccnc1,-1%,1%,2%,13µM*,-1%
CCN(CC)C1=CC2=CC(=C(C#N)C#N)CCC2CC1 (configuration not stated),1%,5%,3%,2%,?
CO/N=C/C(C#N)c1ncc(C(F)(F)F)cc1Cl (configuration not stated),-7%[1.84 µM],?,2%,-1%,13µM*
COc1ccc(C)cc1NC(=O)c1cc2ccccn2n1,4%,-21%,1%,18%,4%
O=C(c1cc(-c2ccccc2)on1)N1CCCc2ccccc21,6%,7%,1%,24%,1%
CCc1nnc(NC(=O)Cc2ccc(S(=O)(=O)N3CCCCC3)cc2)s1,-13%,21µM*,/,-1%,1%
CCCCN(c1ccccc1)S(=O)(=O)c1ccc2c(c1)CC(C)N2C(=O)C1CC1 (configuration not stated),-7%,?,4%,4%,5%
Oc1ccc(CNc2ccccc2)c2cccnc12,-14%,5.2µM*,1%,8%,?
CC(=O)N(C)c1ccc(OCC(O)Cn2c3ccc(Cl)cc3c3cc(Cl)ccc32)cc1 (configuration not stated),?,21µM*,-7%,-2%,3%
COc1ccc(C(CNC(=O)c2ccc(Cl)c(S(=O)(=O)N3CCCC3)c2)N2CCCC2)cc1 (configuration not stated),1%,-4%,/,0%,1%
Cc1ccc(OCC(=O)Nc2ccc3nc(SCC(=O)N4CCCC4)sc3c2)cc1C,-20%,?,11%,-1%,2%
O=C1c2ccccc2C(=O)N1CCCCN(C(=O)c1ccc([N+](=O)[O-])cc1)c1ccc(Cl)cc1,-20%,?,3%,0%,0%

# Screening data (PubChem BioAssay)
